Experiments:
Test in all cases: log2 ratio of Biotin-Ahx-Ub-VS probe labelling (fragment/DMSO); higher = less target engagement (more negative = stronger competition), active = hit call of the paper (q ≤ 0.05, log2 ratio ≤ -1)
Conditions in all cases: compound concentration: 200 uM; treatment time: 3 h
USP42 = molecular target: T1, USP42 (UniProt Q9H9J4)
T1 sequence (whole entry): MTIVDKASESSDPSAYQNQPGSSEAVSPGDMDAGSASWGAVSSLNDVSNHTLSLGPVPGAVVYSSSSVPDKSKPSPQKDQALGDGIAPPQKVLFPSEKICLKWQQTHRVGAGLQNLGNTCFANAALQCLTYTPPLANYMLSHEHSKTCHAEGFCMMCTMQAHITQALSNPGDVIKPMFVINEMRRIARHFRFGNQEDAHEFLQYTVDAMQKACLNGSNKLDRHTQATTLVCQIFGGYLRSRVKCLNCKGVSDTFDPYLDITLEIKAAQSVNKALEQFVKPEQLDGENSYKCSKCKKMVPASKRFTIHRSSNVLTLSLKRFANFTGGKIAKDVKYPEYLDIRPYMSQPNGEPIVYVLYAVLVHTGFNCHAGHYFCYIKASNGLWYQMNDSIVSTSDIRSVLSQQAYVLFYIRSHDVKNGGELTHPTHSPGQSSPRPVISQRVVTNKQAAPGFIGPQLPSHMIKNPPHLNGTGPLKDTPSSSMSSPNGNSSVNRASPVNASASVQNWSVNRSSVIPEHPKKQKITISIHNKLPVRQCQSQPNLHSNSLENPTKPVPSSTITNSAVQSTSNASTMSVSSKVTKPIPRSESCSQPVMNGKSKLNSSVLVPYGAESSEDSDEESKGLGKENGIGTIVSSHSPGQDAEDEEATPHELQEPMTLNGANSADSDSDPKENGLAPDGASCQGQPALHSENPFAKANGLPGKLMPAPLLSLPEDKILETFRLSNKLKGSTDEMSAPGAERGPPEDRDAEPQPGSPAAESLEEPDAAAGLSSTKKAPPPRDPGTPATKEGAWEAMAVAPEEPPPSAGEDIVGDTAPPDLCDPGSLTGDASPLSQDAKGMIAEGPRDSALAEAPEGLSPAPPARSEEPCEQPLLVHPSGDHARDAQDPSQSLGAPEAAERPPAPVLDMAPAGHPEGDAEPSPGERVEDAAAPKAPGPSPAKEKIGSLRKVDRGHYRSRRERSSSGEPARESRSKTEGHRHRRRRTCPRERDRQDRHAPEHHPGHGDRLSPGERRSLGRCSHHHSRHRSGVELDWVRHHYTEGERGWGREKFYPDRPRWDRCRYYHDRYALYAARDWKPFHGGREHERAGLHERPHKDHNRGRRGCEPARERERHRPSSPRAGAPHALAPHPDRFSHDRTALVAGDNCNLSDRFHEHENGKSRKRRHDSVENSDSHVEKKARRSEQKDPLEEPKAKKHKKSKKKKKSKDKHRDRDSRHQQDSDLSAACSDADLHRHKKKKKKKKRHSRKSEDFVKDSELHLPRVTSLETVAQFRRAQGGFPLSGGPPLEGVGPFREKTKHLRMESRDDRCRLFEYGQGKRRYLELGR
In short: (§1)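 Each value is an average log2 ratio of fragment to vehicle, tested by unpaired t-test. The underlying Spectronaut label-free quantities were global-median-normalised, and only proteins with ≥2 unique peptides were included. Triplicate HEK293T lysate samples (495 µg) were exposed to fragment at 200 µM or vehicle for 3 h, then to Biotin-Ahx-Ub-VS at 0.5 µM final for 1 h, before NeutrAvidin enrichment of labelled DUBs, LysC and trypsin digestion, and diaPASEF LC-MS/MS.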

USP46 = USP46 (UniProt P62068)
USP46, sequence (P62068 whole entry): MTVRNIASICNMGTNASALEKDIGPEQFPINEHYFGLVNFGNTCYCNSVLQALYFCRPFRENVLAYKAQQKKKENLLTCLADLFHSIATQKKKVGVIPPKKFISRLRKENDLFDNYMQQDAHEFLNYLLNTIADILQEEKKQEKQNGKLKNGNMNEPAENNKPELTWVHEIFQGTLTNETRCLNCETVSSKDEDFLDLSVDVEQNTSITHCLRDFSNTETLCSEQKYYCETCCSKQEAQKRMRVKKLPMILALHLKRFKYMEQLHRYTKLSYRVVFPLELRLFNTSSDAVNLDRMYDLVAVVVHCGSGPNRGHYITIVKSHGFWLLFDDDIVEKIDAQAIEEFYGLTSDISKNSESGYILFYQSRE
In short: as §1

USP47 = molecular target: T2, USP47 (UniProt Q96K76)
T2 sequence (whole entry): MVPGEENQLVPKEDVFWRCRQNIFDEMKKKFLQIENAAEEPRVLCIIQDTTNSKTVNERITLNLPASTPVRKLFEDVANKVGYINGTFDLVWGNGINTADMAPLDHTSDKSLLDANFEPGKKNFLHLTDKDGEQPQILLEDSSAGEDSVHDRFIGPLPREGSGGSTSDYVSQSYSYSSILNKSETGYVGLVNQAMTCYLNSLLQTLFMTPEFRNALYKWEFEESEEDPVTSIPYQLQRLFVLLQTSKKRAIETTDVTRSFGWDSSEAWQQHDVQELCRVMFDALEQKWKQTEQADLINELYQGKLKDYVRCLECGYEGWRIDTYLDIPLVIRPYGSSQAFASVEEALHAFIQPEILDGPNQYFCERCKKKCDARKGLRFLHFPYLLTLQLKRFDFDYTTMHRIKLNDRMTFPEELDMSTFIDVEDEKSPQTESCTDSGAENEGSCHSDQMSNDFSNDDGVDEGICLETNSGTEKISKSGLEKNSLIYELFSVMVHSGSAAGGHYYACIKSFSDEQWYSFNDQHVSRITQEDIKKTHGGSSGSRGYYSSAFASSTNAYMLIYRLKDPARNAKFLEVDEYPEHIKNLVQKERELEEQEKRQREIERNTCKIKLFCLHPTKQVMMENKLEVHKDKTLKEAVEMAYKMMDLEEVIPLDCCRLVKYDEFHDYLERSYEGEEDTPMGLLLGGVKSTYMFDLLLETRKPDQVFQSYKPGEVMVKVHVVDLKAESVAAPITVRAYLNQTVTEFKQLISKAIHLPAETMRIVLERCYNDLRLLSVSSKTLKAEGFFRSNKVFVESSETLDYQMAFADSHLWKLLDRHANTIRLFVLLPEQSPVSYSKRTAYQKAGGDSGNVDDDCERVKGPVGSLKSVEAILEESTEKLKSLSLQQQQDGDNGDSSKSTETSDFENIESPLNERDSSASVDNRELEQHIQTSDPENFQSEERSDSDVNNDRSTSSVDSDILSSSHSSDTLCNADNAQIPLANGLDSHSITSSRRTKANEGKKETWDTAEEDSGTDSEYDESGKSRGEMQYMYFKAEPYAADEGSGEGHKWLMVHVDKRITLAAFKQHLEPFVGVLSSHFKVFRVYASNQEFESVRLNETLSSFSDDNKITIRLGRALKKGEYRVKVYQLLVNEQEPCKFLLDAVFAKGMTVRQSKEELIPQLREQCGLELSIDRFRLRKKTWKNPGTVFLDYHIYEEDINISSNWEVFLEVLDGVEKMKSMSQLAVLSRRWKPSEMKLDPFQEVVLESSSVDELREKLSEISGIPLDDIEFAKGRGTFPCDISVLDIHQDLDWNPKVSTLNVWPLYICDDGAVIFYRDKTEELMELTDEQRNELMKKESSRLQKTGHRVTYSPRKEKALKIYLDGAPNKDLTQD
In short: as §1

USP48 = molecular target: T3, USP48 (UniProt Q86UV5)
T3 sequence (whole entry): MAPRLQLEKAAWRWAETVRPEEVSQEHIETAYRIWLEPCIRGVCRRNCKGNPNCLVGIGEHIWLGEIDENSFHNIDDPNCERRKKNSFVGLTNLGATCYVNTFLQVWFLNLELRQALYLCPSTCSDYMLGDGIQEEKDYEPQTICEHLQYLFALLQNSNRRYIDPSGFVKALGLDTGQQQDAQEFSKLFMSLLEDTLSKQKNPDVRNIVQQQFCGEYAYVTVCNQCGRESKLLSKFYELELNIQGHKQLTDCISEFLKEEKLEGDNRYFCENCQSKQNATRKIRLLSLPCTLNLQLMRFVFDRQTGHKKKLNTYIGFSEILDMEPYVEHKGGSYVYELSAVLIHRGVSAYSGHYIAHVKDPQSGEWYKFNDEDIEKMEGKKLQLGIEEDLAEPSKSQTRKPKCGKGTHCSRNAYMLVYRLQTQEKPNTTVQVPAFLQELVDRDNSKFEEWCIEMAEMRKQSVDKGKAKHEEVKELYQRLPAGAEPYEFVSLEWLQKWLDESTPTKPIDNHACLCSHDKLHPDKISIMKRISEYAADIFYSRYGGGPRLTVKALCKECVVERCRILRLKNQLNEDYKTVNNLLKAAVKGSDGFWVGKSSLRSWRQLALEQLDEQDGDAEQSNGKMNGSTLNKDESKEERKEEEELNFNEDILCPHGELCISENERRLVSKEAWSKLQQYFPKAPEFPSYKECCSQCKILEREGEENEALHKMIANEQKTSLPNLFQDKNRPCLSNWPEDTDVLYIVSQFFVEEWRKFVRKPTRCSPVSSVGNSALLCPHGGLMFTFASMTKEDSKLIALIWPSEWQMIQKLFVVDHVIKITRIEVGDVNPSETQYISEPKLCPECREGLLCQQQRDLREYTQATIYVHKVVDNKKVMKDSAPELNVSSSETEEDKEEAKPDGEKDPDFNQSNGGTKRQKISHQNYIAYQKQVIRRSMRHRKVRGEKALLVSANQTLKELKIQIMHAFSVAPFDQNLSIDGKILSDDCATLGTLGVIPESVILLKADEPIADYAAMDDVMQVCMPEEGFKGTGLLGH
In short: as §1

USP5 = molecular target: T4, USP5 (UniProt P45974)
T4 sequence (whole entry): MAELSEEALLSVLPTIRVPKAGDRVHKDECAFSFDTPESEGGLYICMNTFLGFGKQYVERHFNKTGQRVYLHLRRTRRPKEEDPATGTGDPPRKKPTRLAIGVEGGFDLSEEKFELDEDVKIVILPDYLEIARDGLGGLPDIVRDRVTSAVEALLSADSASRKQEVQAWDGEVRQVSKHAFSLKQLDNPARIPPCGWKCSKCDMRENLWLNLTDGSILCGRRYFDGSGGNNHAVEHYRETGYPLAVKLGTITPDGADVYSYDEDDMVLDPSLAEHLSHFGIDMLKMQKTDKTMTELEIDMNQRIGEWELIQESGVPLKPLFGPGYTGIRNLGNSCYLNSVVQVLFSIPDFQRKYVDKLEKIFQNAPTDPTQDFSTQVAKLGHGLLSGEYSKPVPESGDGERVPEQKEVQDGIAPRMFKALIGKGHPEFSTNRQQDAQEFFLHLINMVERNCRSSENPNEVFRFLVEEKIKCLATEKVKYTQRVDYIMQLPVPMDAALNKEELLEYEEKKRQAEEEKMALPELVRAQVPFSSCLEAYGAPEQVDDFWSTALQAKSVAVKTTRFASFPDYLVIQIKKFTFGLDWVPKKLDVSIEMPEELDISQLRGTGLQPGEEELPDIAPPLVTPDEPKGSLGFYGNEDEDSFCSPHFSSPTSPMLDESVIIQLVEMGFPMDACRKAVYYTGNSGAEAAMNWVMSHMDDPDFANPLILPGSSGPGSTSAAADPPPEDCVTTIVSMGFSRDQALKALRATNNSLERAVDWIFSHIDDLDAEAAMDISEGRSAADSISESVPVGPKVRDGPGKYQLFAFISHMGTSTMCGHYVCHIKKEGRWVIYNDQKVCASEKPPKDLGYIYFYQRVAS
In short: as §1

USP54 = USP54 (UniProt Q70EL1)
USP54, sequence (Q70EL1 whole entry): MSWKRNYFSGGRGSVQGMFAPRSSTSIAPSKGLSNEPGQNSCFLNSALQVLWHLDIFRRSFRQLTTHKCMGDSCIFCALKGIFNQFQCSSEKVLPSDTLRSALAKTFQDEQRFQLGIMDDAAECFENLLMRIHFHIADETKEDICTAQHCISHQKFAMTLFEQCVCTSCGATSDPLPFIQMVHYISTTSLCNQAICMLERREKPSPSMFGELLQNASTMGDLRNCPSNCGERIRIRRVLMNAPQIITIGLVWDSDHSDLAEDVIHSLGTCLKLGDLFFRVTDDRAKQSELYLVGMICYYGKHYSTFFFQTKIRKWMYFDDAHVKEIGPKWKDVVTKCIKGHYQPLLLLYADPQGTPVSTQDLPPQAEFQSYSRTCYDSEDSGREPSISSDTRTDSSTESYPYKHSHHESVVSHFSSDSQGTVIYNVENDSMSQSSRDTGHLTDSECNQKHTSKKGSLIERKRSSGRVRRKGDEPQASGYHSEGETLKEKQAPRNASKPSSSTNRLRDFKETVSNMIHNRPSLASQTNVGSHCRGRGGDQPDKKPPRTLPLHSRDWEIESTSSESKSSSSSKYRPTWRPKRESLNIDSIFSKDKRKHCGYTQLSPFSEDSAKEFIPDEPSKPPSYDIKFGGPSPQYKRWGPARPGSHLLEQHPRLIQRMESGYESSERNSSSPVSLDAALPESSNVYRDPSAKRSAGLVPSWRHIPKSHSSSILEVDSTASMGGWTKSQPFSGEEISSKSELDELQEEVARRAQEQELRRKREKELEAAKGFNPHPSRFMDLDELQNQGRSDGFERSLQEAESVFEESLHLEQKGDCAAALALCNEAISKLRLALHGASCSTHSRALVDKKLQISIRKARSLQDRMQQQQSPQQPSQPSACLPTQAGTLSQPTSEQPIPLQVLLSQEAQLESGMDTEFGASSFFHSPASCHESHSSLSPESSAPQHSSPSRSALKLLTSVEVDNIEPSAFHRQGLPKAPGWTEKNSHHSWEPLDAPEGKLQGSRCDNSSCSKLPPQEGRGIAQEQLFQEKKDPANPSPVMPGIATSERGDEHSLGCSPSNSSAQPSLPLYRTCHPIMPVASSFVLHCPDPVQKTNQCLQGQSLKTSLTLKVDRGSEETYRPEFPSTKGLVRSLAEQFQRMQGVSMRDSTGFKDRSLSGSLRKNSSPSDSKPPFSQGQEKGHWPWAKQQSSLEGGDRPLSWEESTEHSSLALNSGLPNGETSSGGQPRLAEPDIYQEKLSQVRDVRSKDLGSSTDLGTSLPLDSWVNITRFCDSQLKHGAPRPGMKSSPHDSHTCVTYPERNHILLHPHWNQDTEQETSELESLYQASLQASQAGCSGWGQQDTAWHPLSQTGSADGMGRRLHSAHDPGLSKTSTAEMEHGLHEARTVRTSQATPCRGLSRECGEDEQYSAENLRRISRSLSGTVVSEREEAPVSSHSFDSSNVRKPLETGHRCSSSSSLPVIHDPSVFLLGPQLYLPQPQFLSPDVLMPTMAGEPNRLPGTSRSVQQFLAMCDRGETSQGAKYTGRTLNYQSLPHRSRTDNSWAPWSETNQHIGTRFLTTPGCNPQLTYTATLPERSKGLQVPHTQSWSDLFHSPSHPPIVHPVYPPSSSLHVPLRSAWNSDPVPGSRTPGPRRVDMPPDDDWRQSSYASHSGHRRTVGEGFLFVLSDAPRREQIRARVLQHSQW
In short: as §1

USP7 = USP7 (UniProt Q93009)
USP7, sequence (Q93009 whole entry, looked up): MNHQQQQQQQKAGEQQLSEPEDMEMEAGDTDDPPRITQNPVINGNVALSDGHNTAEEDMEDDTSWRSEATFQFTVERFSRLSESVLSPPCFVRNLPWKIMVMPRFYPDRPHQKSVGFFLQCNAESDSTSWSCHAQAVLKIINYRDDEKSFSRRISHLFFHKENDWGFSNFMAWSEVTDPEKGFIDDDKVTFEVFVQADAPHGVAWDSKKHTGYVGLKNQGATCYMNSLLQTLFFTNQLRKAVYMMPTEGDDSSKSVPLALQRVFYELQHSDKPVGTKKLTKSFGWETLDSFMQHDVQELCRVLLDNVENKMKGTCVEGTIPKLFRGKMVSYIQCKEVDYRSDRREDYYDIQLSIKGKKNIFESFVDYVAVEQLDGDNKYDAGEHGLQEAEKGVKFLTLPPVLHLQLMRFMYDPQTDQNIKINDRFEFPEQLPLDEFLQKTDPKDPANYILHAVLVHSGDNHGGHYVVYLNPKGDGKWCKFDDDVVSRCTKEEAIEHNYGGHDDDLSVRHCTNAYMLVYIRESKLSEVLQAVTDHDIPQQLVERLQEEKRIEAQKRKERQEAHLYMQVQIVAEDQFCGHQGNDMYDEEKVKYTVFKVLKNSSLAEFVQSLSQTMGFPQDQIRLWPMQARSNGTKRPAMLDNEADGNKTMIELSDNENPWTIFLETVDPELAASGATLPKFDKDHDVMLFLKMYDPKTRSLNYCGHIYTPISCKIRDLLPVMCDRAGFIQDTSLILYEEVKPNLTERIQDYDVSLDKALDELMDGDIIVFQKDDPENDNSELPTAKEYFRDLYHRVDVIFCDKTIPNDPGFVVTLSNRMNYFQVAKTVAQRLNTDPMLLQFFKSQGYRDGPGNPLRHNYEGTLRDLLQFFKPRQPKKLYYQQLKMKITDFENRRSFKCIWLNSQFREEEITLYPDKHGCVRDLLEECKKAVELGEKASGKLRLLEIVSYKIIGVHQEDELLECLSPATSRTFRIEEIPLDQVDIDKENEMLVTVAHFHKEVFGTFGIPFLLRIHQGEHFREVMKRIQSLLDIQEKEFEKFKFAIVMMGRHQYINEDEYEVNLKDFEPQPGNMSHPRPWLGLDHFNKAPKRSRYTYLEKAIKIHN
In short: as §1

USP8 = molecular target: T5, USP8 (UniProt P40818)
T5 sequence (whole entry): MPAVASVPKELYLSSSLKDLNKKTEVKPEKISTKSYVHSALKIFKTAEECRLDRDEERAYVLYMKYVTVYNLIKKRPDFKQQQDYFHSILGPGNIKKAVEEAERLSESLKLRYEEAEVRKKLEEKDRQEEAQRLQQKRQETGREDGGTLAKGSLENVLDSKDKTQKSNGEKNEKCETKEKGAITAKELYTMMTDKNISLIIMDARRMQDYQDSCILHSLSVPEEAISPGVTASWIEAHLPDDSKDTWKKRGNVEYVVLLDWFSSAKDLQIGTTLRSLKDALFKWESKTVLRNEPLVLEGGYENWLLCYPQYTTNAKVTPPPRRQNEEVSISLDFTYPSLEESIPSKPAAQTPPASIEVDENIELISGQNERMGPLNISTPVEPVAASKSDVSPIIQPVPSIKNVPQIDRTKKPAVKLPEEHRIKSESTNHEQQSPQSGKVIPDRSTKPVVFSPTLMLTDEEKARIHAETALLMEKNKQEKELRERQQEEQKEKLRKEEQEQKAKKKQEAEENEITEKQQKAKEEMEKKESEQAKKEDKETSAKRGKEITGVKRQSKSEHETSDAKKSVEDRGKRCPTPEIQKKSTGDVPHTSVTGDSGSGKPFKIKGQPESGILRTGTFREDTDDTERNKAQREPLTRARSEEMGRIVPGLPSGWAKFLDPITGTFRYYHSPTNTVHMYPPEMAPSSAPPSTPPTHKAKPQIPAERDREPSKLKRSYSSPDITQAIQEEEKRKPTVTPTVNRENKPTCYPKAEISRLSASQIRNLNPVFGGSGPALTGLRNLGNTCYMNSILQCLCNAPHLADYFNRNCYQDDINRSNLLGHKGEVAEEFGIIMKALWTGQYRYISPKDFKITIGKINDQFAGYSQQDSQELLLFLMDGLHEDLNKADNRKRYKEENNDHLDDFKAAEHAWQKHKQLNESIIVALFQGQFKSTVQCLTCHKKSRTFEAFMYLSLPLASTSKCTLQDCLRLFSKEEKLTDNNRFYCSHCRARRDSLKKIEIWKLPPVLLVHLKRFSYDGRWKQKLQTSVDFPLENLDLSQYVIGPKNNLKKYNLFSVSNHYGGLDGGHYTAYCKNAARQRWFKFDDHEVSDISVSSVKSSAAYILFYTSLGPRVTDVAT
In short: as §1

USP9X = USP9X (UniProt Q93008)
In short: as §1

UniProt O00487 = molecular target: UniProt O00487
UniProt O00487, sequence (O00487 whole entry): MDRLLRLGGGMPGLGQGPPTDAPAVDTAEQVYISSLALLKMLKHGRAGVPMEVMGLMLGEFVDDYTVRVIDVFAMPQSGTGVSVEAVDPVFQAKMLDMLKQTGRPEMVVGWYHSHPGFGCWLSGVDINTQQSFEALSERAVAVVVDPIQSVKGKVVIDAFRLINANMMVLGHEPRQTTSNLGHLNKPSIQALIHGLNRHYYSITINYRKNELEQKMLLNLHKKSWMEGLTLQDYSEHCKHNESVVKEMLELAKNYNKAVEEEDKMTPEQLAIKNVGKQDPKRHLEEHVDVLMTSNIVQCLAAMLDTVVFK
In short: as §1

Measured: log2 ratio of Biotin-Ahx-Ub-VS probe labelling

Cl.O=C(CCl)NCc1cc2c(nc1O)CCCC2
inactive: USP42 -0.448 | USP46 0.127 | USP48 -0.169 | USP5 0.0226 | USP54 0.773 | USP7 -0.155 | USP8 -0.3 | USP9X -0.309 | UniProt O00487 -0.0291
active: USP47 -1.45

From the supplement of paper PMC11732987, “Enantioselective OTUD7B fragment discovery through chemoproteomics screening and high-throughput optimisation” (Communications Chemistry, 2025)
